This assay deals with Vero E6 infected with SARS-CoV-2. The experiment in a line: morphology score (similarity to uninfected cells); higher = more like uninfected cells. As to conditions: 24 h.
As to `Cc1cccc(C)c1NC(=O)c1ccc(N)cc1` [ameltolide] (10 µM), the morphology score is -0.146.
`CCCCNc1ncc2c(-c3ccc(CN4CCN(C)CC4)cc3)cn([C@H]3CC[C@H](O)CC3)c2n1` (10 µM): the morphology score was -0.164.
`CN1CCCC(n2nc(Cc3ccc(Cl)cc3)c3ccccc3c2=O)CC1` (stereo not given) [azelastine] (10 µM) displayed a morphology score of 0.458.
As for `O=C(/C=C/c1ccc(O)c(O)c1)O[C@@H]1C[C@](O)(C(=O)O)C[C@@H](O)[C@H]1O` [chlorogenic-acid] (10 µM), the figure is 0.0432; as for `CC(=O)[C@@]1(O)CC[C@H]2[C@@H]3C=C(Cl)C4=CC(=O)[C@@H]5C[C@@H]5[C@]4(C)[C@H]3CC[C@@]21C` (10 µM), 0.204; as for `CC(C)(C)NCC(O)c1ccccc1Cl` (stereo not given) [tulobuterol] (10 µM), -0.0152.
For the compound `COc1ccc(C2C(=O)c3ccccc3C2=O)cc1` [anisindione] (10 µM), the morphology score is -0.177.
As for `COc1cc(N2CCC(O)CC2)ccc1Nc1cc(Nc2ccccc2S(=O)(=O)C(C)C)c2cc[nH]c2n1` (0.833333 µM), the figure is -0.0202; as for `CN1CCC(OC(c2ccccc2)c2ccccc2)CC1` [diphenylpyraline] (10 µM), 0.291; as for `O=C(O)[C@]1(Cc2cccc(Nc3nccs3)n2)CC[C@@H](Oc2cccc(Cl)c2F)CC1` (0.833333 µM), 0.175.
`O=C(O)c1cc(=O)c2ccccc2[nH]1` [kynurenic-acid] (10 µM) came in with a morphology score of 0.122.
As for `Cc1ccc2c(c1)C1(CCN(CCc3nc(-c4ccccc4)oc3C)CC1)OC(=O)N2` (0.833333 µM), the figure is 0.0199.
Turning to `O=C1N=C2SCCN2C(=O)C1Cc1ccc(Cl)cc1` (stereo not given) [nuclomedone] (10 µM), the morphology score was found to be 0.238.
As for `Cc1ccc(-c2nn(C(C)(C)CNC(=O)c3ncccc3C)c3ncnc(N)c23)cc1` [WEHI-345-analog] (0.833333 µM), the morphology score is -0.0639.
In turn, `CNCCC=C1c2ccccc2C=Cc2ccccc21` [norcyclobenzaprine] (10 µM) returned a morphology score of 0.314.
With `CCOC(=O)c1ccc(O)cc1` [ethyl-paraben] (10 µM), the morphology score was -0.0381.
`CC(O)c1cc(C(=O)N[C@@H](C)Cn2ccc(-c3ccc(C#N)c(Cl)c3)n2)n[nH]1` (stereo not given in full) (10 µM) yielded a morphology score of 0.201.
As for `NC(=O)c1ccc(F)c2c1C[C@@H](N(C1CCC1)C1CCC1)CO2` [robalzotan] (10 µM), the figure is 0.00904; as for `CC(=O)Oc1cc(C(F)(F)F)ccc1C(=O)O` [triflusal] (10 µM), 0.126.
For `CCC[C@@H]1C[C@@H](C(=O)N[C@@H]([C@H]2O[C@H](SC)[C@H](O)[C@@H](O)[C@H]2O)[C@@H](C)O)N(C)C1` [lincomycin] (10 µM) the value was -0.111; for `COc1cccc(C2(O)CCCCC2CN(C)C)c1` (stereo not given) (10 µM), 0.17.
As for `COC(=O)[C@]12CCC(C)(C)C[C@H]1[C@H]1C(=O)C=C3[C@@]4(C)C=C(C#N)C(=O)C(C)(C)[C@@H]4CC[C@@]3(C)[C@]1(C)CC2` [Bardoxolone Methyl] (10 µM), the figure is -0.259; as for `CN1C(C(=O)Nc2ccccn2)=C(O)c2ccccc2S1(=O)=O` [piroxicam] (10 µM), 0.184.
For `Cc1nnc(C(C)C)n1C1C[C@H]2CC[C@@H](C1)N2CC[C@H](NC(=O)C1CCC(F)(F)CC1)c1ccccc1` (stereo in doubt) [maraviroc] (10 µM), the morphology score is 0.145.
For `CNCC(=O)O` [sarcosine] (10 µM) the value was 0.0271; for `COc1ccc(Cl)c(Nc2nc3ccccc3nc2NS(=O)(=O)c2cccc(NC(=O)C(C)(C)N)c2)c1` [pilaralisib] (10 µM), 0.0424; for `C[C@H]1NCc2cc(-c3ccc4c(=O)c(C(=O)O)cn(C5CC5)c4c3OC(F)F)ccc21` [garenoxacin] (10 µM), 0.0451.
In turn, `C[C@@H]1c2ccccc2CN1CC1=NCCN1` (racemic) (10 µM) had a morphology score of 0.0304.
Turning to `COCCCOc1cc(C[C@@H](C[C@H](N)[C@@H](O)C[C@H](C(=O)NCC(C)(C)C(N)=O)C(C)C)C(C)C)ccc1OC` [aliskiren-hemifumarate] (10 µM), the morphology score was -0.0367.
As for `O=c1ncn2nc(Sc3ccc(F)cc3F)ccc2c1-c1c(Cl)cccc1Cl` (10 µM), the figure is -0.049; as for `C[C@]1(c2nc3c(C(N)=O)cccc3[nH]2)CCCN1` [veliparib] (10 µM), 0.206; as for `COc1cc2ncnc(Nc3ccc(F)c(Cl)c3)c2cc1NC(=O)/C=C/CN1CCCCC1` [dacomitinib] (0.833333 µM), -0.0483.
Consider `COc1cc(OC)c(NC(=O)Nc2cc(C)on2)cc1Cl` (10 µM), for which the morphology score is 0.268.
For `CC(=O)N[C@@H](CS)C(=O)O` [acetylcysteine] (10 µM) the value was 0.183; for `O=C(NCc1ccc(F)cc1)N1CCN2C(=O)OC(c3ccccc3)(c3ccccc3)[C@@H]2C1` (racemic) (10 µM), 0.069; for `COc1ccnc2[nH]cc(C(=O)C(=O)N3CCN(C(=O)c4ccccc4)C[C@H]3C)c12` (10 µM), -0.0708.
For the compound `O=C1NC(=O)/C(=C/c2cccc(C(F)(F)F)c2)S1` (10 µM), the morphology score was found to be 0.00293.
In turn, `Cc1c(C)c2c(c(C)c1O)CCC(C)(COc1ccc(CC3SC(=O)NC3=O)cc1)O2` (stereo not given) [troglitazone] (10 µM) came in with a morphology score of 0.342.
For `COc1cc(C(=O)N2CCC(N3CCN(C)CC3)CC2)ccc1Nc1ncc2c(n1)N(C)c1ccccc1C(=O)N2C` (0.833333 µM) the value was 0.0522; for `CCCCC(=O)O[C@H]1CC[C@H]2[C@@H]3CCc4cc(O)ccc4[C@H]3CC[C@]12C` (10 µM), -0.00932.

The values are drawn from the supplement of paper PMC13380429.
